Sampled rows, rich in hits. Any-hit rate of the full collection: about 3.3%.
TPT1 inh: C. albicans TPT1 enzyme inhibition; inhibition, % at 5 µM; recombinant caTPT1, FP RNA substrate dephosphorylation; 0.81% of 300,000 active;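 active means inhibition above the mean of all tested compounds plus 3 SD, set per screening campaign, cut at about 24% in these data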
HNF4A DNA FP: change in binding of human HNF4 alpha to DNA; P41235; HNF4a-FITC DNA binding, fluorescence polarization, 1 h; activity change, % at 10 µM; 0.3% of 360,000 active; in the data active means activity change above about 30%, passing the limit was not always enough
NRP1-CendR mod: modulators of CendR peptide binding to human neuropilin-1 | FAM-RPARPAR peptide binding to NRP-1, fluorescence polarization | inhibition, % at 25 µM | 0.85% of 360,000 active | AID 602438;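 active means inhibition or corrected inhibition above about 18%, plus a signal ratio from 0.5 to 1.5, limit read from the data, passing the limit was not always enough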
Rpn11 inh: Rpn11 (human) deubiquitinase inhibition; O00487; human 26S proteasome, Ub4-pepOG fluorescence polarization; 20S core pre-blocked with epoxomicin; inhibition, % at 20 µM; 0.59% of 360,000 active; AID 588493;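 active means inhibition at 20 µM, scaled to each plate's controls, above about 33%, limit read from the data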
Target sequence (O00487 whole entry, looked up): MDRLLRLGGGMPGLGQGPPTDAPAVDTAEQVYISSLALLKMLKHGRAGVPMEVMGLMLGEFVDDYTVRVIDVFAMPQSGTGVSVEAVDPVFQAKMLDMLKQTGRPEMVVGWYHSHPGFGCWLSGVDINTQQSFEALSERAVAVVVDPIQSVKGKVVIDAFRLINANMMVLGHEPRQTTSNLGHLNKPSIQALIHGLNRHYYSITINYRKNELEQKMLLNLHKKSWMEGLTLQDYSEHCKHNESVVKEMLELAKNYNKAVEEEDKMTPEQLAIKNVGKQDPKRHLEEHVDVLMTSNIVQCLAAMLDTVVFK
PHOSPHO1 block: PHOSPHO1 (human) inhibition | Q8TCT1 | recombinant PHOSPHO1, absorbance phosphatase assay | inhibition, % at 13.3 µM | 1.1% of 290,000 active; in the data active means inhibition above about 60%
Target sequence (Q8TCT1 whole entry, looked up): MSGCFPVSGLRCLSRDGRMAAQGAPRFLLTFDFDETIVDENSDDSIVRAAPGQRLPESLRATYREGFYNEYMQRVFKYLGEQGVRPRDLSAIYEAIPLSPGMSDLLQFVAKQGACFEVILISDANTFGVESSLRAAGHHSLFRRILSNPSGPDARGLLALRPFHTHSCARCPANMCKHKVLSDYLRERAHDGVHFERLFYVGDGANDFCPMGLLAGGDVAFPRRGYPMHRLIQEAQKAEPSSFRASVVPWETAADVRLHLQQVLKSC
Fh CTSL1 inh: counter-screen for PFM18AAP inhibitors: inhibitors of F. hepatica cathepsin L1; recombinant F. hepatica cathepsin L1, Z-Leu-Arg-MCA fluorescence; inhibition, % at 5.96 µM; 0.49% of 300,000 active; AID 1906;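 active means inhibition above the mean of all tested compounds plus 3 SD, set per screening campaign, cut at about 17% in these data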
Each line names hits and unclear results; the compound was inactive in the other large screens.

CCOC(=O)C1CCN(CC(=O)c2c(C)[nH]c3ccccc23)CC1	none
Cc1ccc(NC(=O)COC(=O)CNC(=O)C2CCCCC2)c(Br)c1	Fh CTSL1 inh 47
CCCc1cc(NC(=O)COC(=O)c2ccc(O)cc2O)n(-c2ccccc2)n1	none (no result: TPT1 inh, PHOSPHO1 block, Fh CTSL1 inh)
O=C(Nc1ccc2c(c1)OCO2)N1CCN(c2ncc(C(F)(F)F)cc2Cl)CC1	none
Cc1ccc(C2CC(=O)N3CN(c4ccc(Br)cc4)CSC3=C2C#N)o1 (centres undefined)	Rpn11 inh 45.3, PHOSPHO1 block 92.8
Cc1ccc(N(CC(=O)NCc2ccc3c(c2)OCO3)C(=O)c2csnn2)cc1	none
CCOC(=O)[C@H]1[C@H]2COc3cc(OC)ccc3[C@@H]2N2C(=O)CN(Cc3ccco3)C(=O)[C@@]12C	none (no result: TPT1 inh, PHOSPHO1 block, Fh CTSL1 inh)
CC(=O)c1ccc(NS(=O)(=O)c2ccc(C)cc2)cc1	none
CCOC(=O)c1ccc(NC(=O)CCS(=O)(=O)Cc2ccccc2)cc1	PHOSPHO1 block 63
Cc1c(-c2ccc(F)cc2)nc(N)c(C#N)c1-c1cccnc1	none
COc1ccc(CN2CCC(n3nccc3NC(=O)C3CC3)CC2)cc1O	NRP1-CendR mod 23
Cc1ccc(C)c(NC(=O)COC(=O)COc2cccc3c2OC(C)(C)C3)c1	none (no result: PHOSPHO1 block)
Cc1ccc(OCCN2C(=O)S/C(=C\c3ccc(C)o3)C2=O)cc1	none
COc1ccc([C@H]2CC(=O)C=C(c3ccc4c(c3)OCCO4)C2)cc1	NRP1-CendR mod 26 (no result: TPT1 inh, PHOSPHO1 block, Fh CTSL1 inh)
Cc1ccc(S(=O)(=O)c2nc(-c3cccs3)oc2SCC(N)=O)cc1	PHOSPHO1 block 60
COC(C[C@H](O)C[C@@H](O)[C@H](C)OCc1ccccc1)OC	none (no result: TPT1 inh, Fh CTSL1 inh)
CC(=O)c1sc(NC(C)c2ccccc2)nc1C (centres undefined)	none
C=CCc1cccc2cc(C(=O)N3CCN(C(=O)c4ccco4)CC3)c(=O)oc12	none
Cc1ccccc1-c1cc(C(=O)NCc2cccc(Br)c2)n(CC2CC(c3cccnc3)=NO2)n1 (centres undefined)	NRP1-CendR mod 24 (no result: TPT1 inh, PHOSPHO1 block, Fh CTSL1 inh)
Nc1ccc2c(c1)C(=O)CCC2	none (no result: TPT1 inh, PHOSPHO1 block, Fh CTSL1 inh)
Cc1ccc(C(=O)CSC2=C(C#N)C(c3ccco3)C3=C(CCCC3=O)N2)cc1 (centres undefined)	none
COc1cc(N=c2ssnc2Cl)c(OC)cc1Cl	PHOSPHO1 block 91
CN(N)c1nc(-c2ccccc2)nnc1C(F)(F)F	NRP1-CendR mod 34.1
NS(=O)(=O)c1ccc(CCNC(=O)c2cc(-c3ccccc3)nc3ccccc23)cc1	NRP1-CendR mod 30
CCn1cc(CNC(=O)/C=C/c2cnn(C)c2)c(C)n1	HNF4A DNA FP 45
C/C(=C\c1ccc(Cl)cc1)C(=O)c1c(C)cc(C)[nH]c1=O	none
O=C(NCC1CCCO1)c1ccc(NS(=O)(=O)c2cccs2)cc1 (centres undefined)	none
CC1(C)C(=O)Nc2ccccc2N1C(=O)COC(=O)/C=C/c1ccc(OC(F)F)cc1	none (no result: PHOSPHO1 block)
O=C1CC2(CCCCCC2)Oc2ccc(Cl)cc21	none (no result: PHOSPHO1 block)
C=C1c2cc(C)ccc2NC(=O)N1c1ccc(C)cc1	PHOSPHO1 block 73.3
O=C(NCCS(=O)(=O)NCC1CCCO1)c1ccccc1 (centres undefined)	none (no result: PHOSPHO1 block)
CCOC(=O)C(NC(=O)Nc1ccccc1)(OCC)C(F)(F)F (centres undefined)	none
CC1Cc2ccccc2N1Cc1nc2scc(-c3cccs3)c2c(=O)[nH]1 (centres undefined)	PHOSPHO1 block 88
Cn1c2ccccc2c(=O)c2c(=O)n(-c3ccccc3)c(C3CCCCC3)nc21	none
CC1(C)CC(=O)C(Sc2nnc(-c3ccc(O)cc3)n2CC2CCCO2)C(=O)C1 (centres undefined)	PHOSPHO1 block 85
O=C(CSc1ncccc1-c1nc2ccccc2[nH]1)N1CCCCC1	PHOSPHO1 block 89.4
Cc1ccccc1-n1c(SCC(=O)N2CCN(c3ccccc3)CC2)nnc1-c1ccncc1	PHOSPHO1 block 66
O=[N+]([O-])c1cc(Br)c(O)c(/C=N/Nc2nnnn2-c2cccc3ccccc23)c1	none
Cc1cccc(C(=O)OCC(=O)Nc2ccccc2C(=O)NC2CC2)c1	none (no result: TPT1 inh, PHOSPHO1 block, Fh CTSL1 inh)
Cc1cc(N2CCCCCC2)nc2ccccc12	Fh CTSL1 inh 20.1
O=C(CCC(=O)NC1CCCCC1)N/N=C/c1ccncc1	none
Cc1cnc(C=NNC(N)=S)c2cccc(N)c12	NRP1-CendR mod 26 (no result: TPT1 inh, PHOSPHO1 block, Fh CTSL1 inh)
CCC(=O)N1CCC2(CC1)Oc1ccc(F)cc1C(=O)C21CC(c2ccc(Cl)cc2)=NO1 (centres undefined)	none
O=C(CC1NC(=O)NC1=O)Nc1ccccc1 (centres undefined)	NRP1-CendR mod 27
COc1ccc(Br)cc1C1CC(=O)N2CN(C)CSC2=C1C#N (centres undefined)	none
COc1cccc(CNc2nc3cc(-c4cscc4C)sc3c(=O)n2C)c1	none (no result: TPT1 inh, PHOSPHO1 block, Fh CTSL1 inh)
Oc1oc(-c2ccccc2Br)nc1C=Nc1ccc(Br)cn1	Fh CTSL1 inh 63
CC(=O)Nc1ccc(C(=O)N2CCCCC2c2cc(C(=O)NC(C)C)no2)cc1 (centres undefined)	NRP1-CendR mod 44 (no result: TPT1 inh, PHOSPHO1 block, Fh CTSL1 inh)
O=C(O)c1cc([N+](=O)[O-])ccc1Oc1ccccc1	NRP1-CendR mod 26.2 (no result: TPT1 inh, PHOSPHO1 block, Fh CTSL1 inh)
CCOC(=O)c1ccc(NC(=O)c2ccc(NS(C)(=O)=O)cc2)cc1	none
Cc1nc(SCc2ccc(C(=O)O)cc2)c2c(C)c(C)sc2n1	none
COc1cc2c(cc1OC)-c1cc3ccc4c(c3c[n+]1CC2)OCO4	Fh CTSL1 inh 51
Cc1cccc(C)c1NC(=S)N/N=C1\CC2CC=CC12 (centres undefined)	none
CCN(CC)c1ccc2cc(C(=O)Nc3cccnc3N3CCOCC3)c(=O)oc2c1	none (no result: TPT1 inh, HNF4A DNA FP, NRP1-CendR mod, Rpn11 inh, Fh CTSL1 inh)
COc1ccc(/C=C2\SC(=S)N(NC(=O)c3ccncc3)C2=O)cc1OC	none (no result: HNF4A DNA FP, NRP1-CendR mod, Rpn11 inh)
COc1cc(/C=C/C(=O)/C=C(O)/C=C/c2ccc(O)c(OC)c2)ccc1O	HNF4A DNA FP 117 (not shown: TPT1 inh, Rpn11 inh, PHOSPHO1 block, Fh CTSL1 inh)
CCOC(=O)C1=C(N)N(c2cc(S(=O)(=O)N3CCOCC3)ccc2Cl)C(=O)C1	none
COc1ccccc1-n1cnc(N)c1C(=O)c1ccccc1	Fh CTSL1 inh 19
Cc1cc(C)c[n+](-c2[nH]c(=O)sc2/C=N/NC([S-])=Nc2ccccc2)c1	NRP1-CendR mod 46.9
OCC1OC(c2ccc(O)cc2O)C(O)C1O (centres undefined)	NRP1-CendR mod 29 (no result: TPT1 inh, Rpn11 inh, PHOSPHO1 block, Fh CTSL1 inh)
O=[N+]([O-])c1cc(-c2csc(NCCc3nc4cc(Cl)c(Cl)cc4n3CCCO)n2)ccc1Cl	NRP1-CendR mod 31 (no result: PHOSPHO1 block)
CCC(=O)NC(=S)NNC(=O)c1ccccc1[N+](=O)[O-]	PHOSPHO1 block 65
N#Cc1ccsc1NC(=O)CCN1CCN(C(c2ccccc2)c2ccccc2)CC1	none
Cc1ccc(/C=C2\SC(N3CCCC3)=NC2=O)cc1	none (no result: HNF4A DNA FP, NRP1-CendR mod, Rpn11 inh)
Cc1ccc(S(=O)(=O)CCC(=O)OCc2ccccc2F)cc1	none
CSCCC(NS(=O)(=O)c1ccccc1F)C(=O)N1CCCCCCC1 (centres undefined)	NRP1-CendR mod 27

Screening results: PubChem, several laboratories
